In PubChem BioAssay (EPA / NIEHS) one finds outcome and AC50 data, which are given here for three compounds.

Holding throughout (settings): mRNA level, 48 h; actives raise or lower the signal
Read-out in assay [1]: Alkaline Phosphatase, Placental (ALPP) gene, ALPP (gene 250)
Description: LTEA_HepaRG_ALPP: Life Technologies and Expression Analysis (LTEA) Assay for Alkaline Phosphatase, Placental (ALPP) gene using HepaRG (AID 2283468). Summed up:
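ALPP transcript level, measured by qRT-PCR and normalized to three housekeeping genes (ACTB, GAPDH, POLR2A), after 48 h dosing of differentiated HepaRG in serum-free induction medium. Top concentration 100 uM with half-log dilutions (8 points, 0.5% DMSO, duplicates); bidirectional fitting relative to DMSO.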

Read-out in assay [2]: Bcl-2 (BAD) gene, BAD (gene 572)
Description: LTEA_HepaRG_BAD: Life Technologies and Expression Analysis (LTEA) Assay for Bcl-2 (BAD) gene using HepaRG (AID 2283469). Summed up:
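Differentiated human HepaRG cells in serum-free induction medium were exposed in duplicate for 48 h to eight concentrations (top 100 uM, half-log steps, 0.5% DMSO). BAD mRNA was quantified by qRT-PCR normalised to ACTB, GAPDH and POLR2A, with bidirectional fitting versus DMSO.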

Read-out in assay [3]: Bcl-2 (BAX) gene, BAX (gene 581)
The assay is described as follows: LTEA_HepaRG_BAX: Life Technologies and Expression Analysis (LTEA) Assay for Bcl-2 (BAX) gene using HepaRG (AID 2283470). Summed up: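 Differentiated HepaRG cells exposed 48 h in serum-free induction medium, eight half-log concentrations from 100 uM, in duplicate, 0.5% DMSO vehicle. BAX mRNA by TaqMan qRT-PCR, normalised to ACTB, GAPDH and POLR2A.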

Read-out in assay [4]: adenosine kinase (ADK) gene, ADK (gene 132)
The assay is described as follows: LTEA_HepaRG_ADK: Life Technologies and Expression Analysis (LTEA) Assay for adenosine kinase (ADK) gene using HepaRG (AID 2283471). Summed up: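 Following 48 h exposure of HepaRG cells in 0.5% DMSO (top concentration 100 uM, duplicate wells), ADK mRNA induction or suppression was measured by qRT-PCR, normalised to ACTB/GAPDH/POLR2A, and fitted bidirectionally relative to vehicle.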

Read-out in assay [5]: Alpha-fetoprotein (AFP) gene, AFP (gene 174)
Description: LTEA_HepaRG_AFP: Life Technologies and Expression Analysis (LTEA) Assay for Alpha-fetoprotein (AFP) gene using HepaRG (AID 2283472). Summed up: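 Differentiated human HepaRG cells exposed 48 h in serum-free induction medium, 8-point half-log series from 100 uM in 0.5% DMSO, duplicate. AFP mRNA by qRT-PCR, normalized to ACTB, GAPDH, POLR2A; bidirectional fit vs DMSO.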

Read-out in assay [6]: BCL2L11 (gene 10018)
Description: LTEA_HepaRG_BCL2L11: Life Technologies and Expression Analysis (LTEA) Assay for Bcl-2 (BCL2L11) gene using HepaRG (AID 2283473). Summed up:
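BCL2L11 transcript levels are measured by Fluidigm qRT-PCR, normalized to three housekeeping genes. HepaRG cultures were plated 48 h, then treated 48 h with test chemical (top 100 uM, half-log, 0.5% DMSO vehicle); curves were fitted bidirectionally against DMSO.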

Read-out in assay [7]: Apolipoprotein A-V (APOA5) gene, APOA5 (gene 116519)
The assay is described as follows: LTEA_HepaRG_APOA5: Life Technologies and Expression Analysis (LTEA) Assay for Apolipoprotein A-V (APOA5) gene using HepaRG (AID 2283474). Summed up: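 APOA5 transcript levels were quantified by qRT-PCR, normalized to three housekeeping genes, after 48 h chemical treatment of HepaRG cells (8 points, 100 uM maximum, half-log steps, 0.5% DMSO). Curves fitted in both directions against vehicle.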

Read-out in assay [8]: Apoptosis regulator Bcl-2 (Homo sapiens) (UniProt P10415)
The assay is described as follows: LTEA_HepaRG_BCL2: Life Technologies and Expression Analysis (LTEA) Assay for Bcl-2 gene using HepaRG (AID 2283475). Summed up:
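Differentiated human HepaRG cells in serum-free induction medium exposed 48 h, in duplicate, to 8-point half-log series from 100 uM in 0.5% DMSO. BCL2 mRNA by qRT-PCR (TaqMan/Fluidigm), normalized to ACTB, GAPDH, POLR2A; bidirectional fit against DMSO.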

Read-out in assay [9]: Bcl-2 (BID) gene, BID (gene 637)
The assay is described as follows: LTEA_HepaRG_BID: Life Technologies and Expression Analysis (LTEA) Assay for Bcl-2 (BID) gene using HepaRG (AID 2283476). Summed up:
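Gene expression by qRT-PCR in HepaRG cells after 48 h exposure, duplicate wells, eight half-log concentrations topping at 100 uM in 0.5% DMSO. Normalized to ACTB, GAPDH, POLR2A; bidirectional fitting relative to DMSO.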

Read-out in assay [10]: Caspase-3 (Homo sapiens) (UniProt P42574)
Description: LTEA_HepaRG_CASP3: Life Technologies and Expression Analysis (LTEA) Assay for cysteine-aspartic acid protease (CASP3) using HepaRG (AID 2283477). Summed up:
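Expression of CASP3 was quantified by TaqMan qRT-PCR against three housekeeping genes (ACTB, GAPDH, POLR2A), bidirectionally versus 0.5% DMSO. HepaRG cultures received compounds in duplicate, top 100 uM with half-log steps, for 48 h in serum-free induction medium.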

Read-out in assay [11]: Cytochrome P450 (CYP24A1), CYP24A1 (gene 1591)
The assay is described as follows: LTEA_HepaRG_CYP24A1: Life Technologies and Expression Analysis (LTEA) Assay for Cytochrome P450 (CYP24A1) using HepaRG (AID 2283478). Summed up: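 mRNA of CYP24A1 quantified by TaqMan qRT-PCR (ACTB/GAPDH/POLR2A normalization) after 48 h chemical exposure of HepaRG cells, top concentration 100 uM, half-log steps, 0.5% DMSO vehicle, duplicates. Curves fitted bidirectionally against DMSO baseline.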

Read-out in assay [12]: Cytochrome P450 (CYP1A2), CYP1A2 (gene 1544)
The assay is described as follows: LTEA_HepaRG_CYP1A2: Life Technologies and Expression Analysis (LTEA) Assay for Cytochrome P450 (CYP1A2) using HepaRG (AID 2283479). Summed up:
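CYP1A2 transcript measured by TaqMan qRT-PCR against three housekeeping genes after 48-hour chemical exposure of HepaRG cells. Eight-point half-log series topping at 100 uM in 0.5% DMSO, duplicates; gain or loss fitted relative to vehicle.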

Read-out in assay [13]: cysteine-aspartic acid protease (CASP8), CASP8 (gene 841)
The assay is described as follows: LTEA_HepaRG_CASP8: Life Technologies and Expression Analysis (LTEA) Assay for cysteine-aspartic acid protease (CASP8) using HepaRG (AID 2283480). Summed up: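 Differentiated human HepaRG cells, plated 48 h then switched to serum-free induction medium, were exposed in duplicate for 48 h to 8 half-log concentrations up to 100 uM in 0.5% DMSO. CASP8 mRNA was quantified by qRT-PCR, normalized to ACTB/GAPDH/POLR2A.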

Read-out in assay [14]: Cytochrome P450 (CYP2B6), CYP2B6 (gene 1555)
Description: LTEA_HepaRG_CYP2B6: Life Technologies and Expression Analysis (LTEA) Assay for Cytochrome P450 (CYP2B6) using HepaRG (AID 2283481). Summed up: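 CYP2B6 transcript level quantified by qRT-PCR against three housekeeping genes, fitted bidirectionally relative to DMSO. HepaRG cultures received chemicals for 48 h, 8-point half-log series from 100 uM in 0.5% DMSO, duplicate wells, serum-free induction medium.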

Read-out in assay [15]: Cytochrome P450 2C19 (Homo sapiens) (UniProt P33261)
Description: LTEA_HepaRG_CYP2C19: Life Technologies and Expression Analysis (LTEA) Assay for CYP2C19 using HepaRG (AID 2283482). Summed up: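 CYP2C19 transcript levels by qRT-PCR, normalized to three housekeeping genes, in HepaRG cells after 48 h chemical exposure. Eight-point half-log series topping at 100 uM, 0.5% DMSO vehicle. Increases and decreases both fitted against DMSO.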

Read-out in assay [16]: CYP2C8 (gene 1558)
Description: LTEA_HepaRG_CYP2C8: Life Technologies and Expression Analysis (LTEA) Assay for CYP2C8 using HepaRG (AID 2283483). Summed up: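 Differentiated human HepaRG cells were exposed for 48 h in serum-free induction medium to eight half-log concentrations up to 100 uM in 0.5% DMSO, in duplicate. CYP2C8 mRNA was measured by TaqMan qRT-PCR, normalized to ACTB, GAPDH and POLR2A, and fitted bidirectionally against DMSO.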

Read-out in assay [17]: CYP2C9 (gene 1559)
The assay is described as follows: LTEA_HepaRG_CYP2C9: Life Technologies and Expression Analysis (LTEA) Assay for CYP2C9 using HepaRG (AID 2283484). Summed up:
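Differentiated human HepaRG cells were exposed 48 h in serum-free induction medium to eight half-log concentrations up to 100 uM in 0.5% DMSO. CYP2C9 mRNA was measured by qRT-PCR, normalized to ACTB, GAPDH and POLR2A, and fitted bidirectionally against DMSO.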

Read-out in assay [18]: CYP2E1 (gene 1571)
The assay is described as follows: LTEA_HepaRG_CYP2E1: Life Technologies and Expression Analysis (LTEA) Assay for CYP2E1 using HepaRG (AID 2283485). Summed up: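 HepaRG cells, plated 48 h, then exposed 48 h in serum-free induction medium to eight half-log concentrations from 100 uM in 0.5% DMSO, duplicate. CYP2E1 mRNA by qRT-PCR, normalized to ACTB/GAPDH/POLR2A; bidirectional fit versus DMSO.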

Read-out in assay [19]: CYP4A11 (gene 1579)
Description: LTEA_HepaRG_CYP4A11: Life Technologies and Expression Analysis (LTEA) Assay for CYP4A11 using HepaRG (AID 2283486). Summed up: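 Readout is CYP4A11 transcript level by qRT-PCR, normalized to three housekeeping genes and fitted bidirectionally against 0.5% DMSO. Human HepaRG cells were treated 48 h, in duplicate, with an 8-point half-log series topping at 100 uM.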

Read-out in assay [20]: Cytochrome P450 3A4 (Homo sapiens) (UniProt P08684)
The assay is described as follows: LTEA_HepaRG_CYP3A4: Life Technologies and Expression Analysis (LTEA) Assay for CYP3A4 using HepaRG (AID 2283487). Summed up: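 In a human hepatic line (HepaRG), duplicate wells were treated 48 h with up to 100 uM chemical in half-log dilutions. Endpoint: CYP3A4 mRNA induction or loss relative to 0.5% DMSO vehicle, by qRT-PCR.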

Active and inactive are the calls of the source. The calls were made as follows: active = hit-call score of the fitted dose curve at least 0.9, where 1 is the maximum; inactive = score below 0.9.

Chain of Cytochrome P450 3A4 (Homo sapiens) (P08684 whole entry, looked up): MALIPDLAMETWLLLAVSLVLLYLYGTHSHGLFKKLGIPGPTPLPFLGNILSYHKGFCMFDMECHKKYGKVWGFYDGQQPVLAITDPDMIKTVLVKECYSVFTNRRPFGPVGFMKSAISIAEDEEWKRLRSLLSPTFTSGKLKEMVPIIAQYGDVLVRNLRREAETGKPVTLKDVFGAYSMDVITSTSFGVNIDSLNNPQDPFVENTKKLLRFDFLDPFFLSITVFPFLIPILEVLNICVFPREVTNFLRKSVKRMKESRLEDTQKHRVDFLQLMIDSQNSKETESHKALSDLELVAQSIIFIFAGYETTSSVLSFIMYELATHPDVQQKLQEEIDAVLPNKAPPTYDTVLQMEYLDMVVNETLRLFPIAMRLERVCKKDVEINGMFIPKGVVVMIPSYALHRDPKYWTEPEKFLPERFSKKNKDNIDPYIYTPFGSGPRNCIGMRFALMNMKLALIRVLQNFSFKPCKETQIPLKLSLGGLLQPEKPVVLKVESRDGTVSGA
Chain of Apoptosis regulator Bcl-2 (Homo sapiens) (P10415 whole entry, looked up): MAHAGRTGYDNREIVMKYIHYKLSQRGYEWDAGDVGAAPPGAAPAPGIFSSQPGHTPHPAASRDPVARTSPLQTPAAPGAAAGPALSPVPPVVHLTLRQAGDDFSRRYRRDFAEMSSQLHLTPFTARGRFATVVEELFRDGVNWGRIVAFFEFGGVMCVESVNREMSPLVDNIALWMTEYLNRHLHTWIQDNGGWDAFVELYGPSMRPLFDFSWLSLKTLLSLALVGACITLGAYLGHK
Chain of Caspase-3 (Homo sapiens) (P42574 whole entry, looked up): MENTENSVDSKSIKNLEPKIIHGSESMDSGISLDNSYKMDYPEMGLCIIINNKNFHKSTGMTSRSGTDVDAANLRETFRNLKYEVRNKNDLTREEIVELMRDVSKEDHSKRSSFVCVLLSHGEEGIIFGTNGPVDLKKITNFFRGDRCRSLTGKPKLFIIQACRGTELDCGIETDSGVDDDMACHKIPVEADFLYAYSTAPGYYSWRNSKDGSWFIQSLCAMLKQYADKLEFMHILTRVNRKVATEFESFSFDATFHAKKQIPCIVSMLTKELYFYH
Chain of Cytochrome P450 2C19 (Homo sapiens) (P33261 whole entry, looked up): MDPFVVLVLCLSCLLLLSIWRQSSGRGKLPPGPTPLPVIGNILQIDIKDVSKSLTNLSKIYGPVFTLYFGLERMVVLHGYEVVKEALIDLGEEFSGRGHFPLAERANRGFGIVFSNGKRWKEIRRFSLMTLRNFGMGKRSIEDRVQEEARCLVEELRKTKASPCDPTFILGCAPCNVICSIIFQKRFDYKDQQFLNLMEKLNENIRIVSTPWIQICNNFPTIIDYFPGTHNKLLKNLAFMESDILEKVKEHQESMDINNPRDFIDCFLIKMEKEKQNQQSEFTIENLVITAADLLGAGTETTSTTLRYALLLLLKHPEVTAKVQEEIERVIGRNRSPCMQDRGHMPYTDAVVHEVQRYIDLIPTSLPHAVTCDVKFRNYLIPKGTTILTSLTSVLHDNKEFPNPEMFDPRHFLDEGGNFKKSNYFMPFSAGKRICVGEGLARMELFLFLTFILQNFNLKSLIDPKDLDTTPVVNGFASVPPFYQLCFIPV

`CCOC(=O)COc1cc(-c2nn(C)c(OC(F)F)c2Cl)c(F)cc1Cl`: the compound was called inactive in assay [1], in assay [2], in assay [3], in assay [4], in assay [5] and in [6]. The compound was called inactive in assay [7], in [8], in assay [9], in assay [10], in [11] and in assay [12]. Besides, the call in assay [13], in assay [17] and in [19] was inactive. The AC50 (as a rule, the concentration giving half of the maximal activity seen) is 63.5 µM (active) in assay [14]; 50 µM (active) in assay [15]; 50 µM (active) in [16]; 16.3 µM (active) in assay [18]; 22.8 µM (active) in assay [20].

Consider `COP(=O)(OC)OC(Br)C(Cl)(Cl)Br` (configuration not stated), for which the result in [1], in assay [2], in [5], in [7], in assay [8] and in assay [9] was inactive. Further, the result in assay [10], in [11], in [13], in [15], in assay [16] and in assay [17] was inactive. Further, the outcome in [18], in [19] and in [20] was inactive. Besides, the values for the AC50 in assay [12] and in assay [14] were 26.3 µM (active) and 2.45 µM (active), respectively.

With `CCNc1nc(Cl)nc(NC(C)(C)C#N)n1`, the outcome in [1], in assay [2], in assay [3], in assay [4], in [5] and in assay [6] was inactive. Also, the call in [7], in assay [8], in assay [9], in assay [10], in assay [11] and in assay [12] was inactive. In addition, the compound was classed as inactive in assay [13], in assay [16] and in assay [17]. Moreover, the AC50 in assay [14] was 1.68 µM (active); in assay [15], 12.4 µM (active); in assay [18] it was 13.2 µM (active); in [19] it was 39.9 µM (active); in assay [20], 4.42 µM (active).
